Assay results from the supplement of paper PMC9135407.
Values joined by “and” are separate entries in the source; they are usually repeats but may differ in a detail not shown here. Identical values can stand only once. Counter-ions that a name gives are not always drawn. Among all 5,800 compounds or so, about 620 (11%) showed activity. For the sample, actives were picked, then their nearest neighbours and some compounds at random. A number with no mark means an inactive call.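 Rule for the calls: active = score above a cut-off or among the top three wells of a plate; in these data no inactive exceeds 0.85.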

Test system: primary human hepatic stellate cells (donor 1)
Assay: scaled lipid accumulation score (0 = DMSO-like, 1 = nortriptyline-like); higher = stronger HSC inactivation (lipid re-accumulation), active = hit call of the paper
Conditions: 48 h
Method: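 Primary lipid accumulation screen in primary human hepatic stellate cell myofibroblasts (donor 1, passage 8) in 384-well plates. 100 nL of library compound was pin-transferred into 30 µL medium in duplicate, and cells were treated for 48 h. The 'Scaled' score combines distance from plate baseline, toxicity and reproducibility penalties, and is normalised to nortriptyline (positive) and DMSO (negative) controls on each plate. A hit is defined as scaled >0.85 or among the top 3 wells per plate.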

[1] = library stock concentration: 1 mM
[2] = library stock concentration: 10 mM
[3] = library stock concentration: 3.33 mM
[4] = library stock concentration: 80 uM
[5] = library stock concentration: 400 uM
[6] = library stock concentration: 2 mM

SMILES: CC1CCN=C(N)C1 (configuration not stated) [2-Imino-4-methylpiperidine (acetate)]
- scaled lipid accumulation score [1]: 0.011

SMILES: N#C/C(=C\c1ccc(O)c(O)c1)C(=O)NCCCCc1ccccc1
- scaled lipid accumulation score [2]: ≤ 0

SMILES: CCCCCOc1ccccc1C(O)CC#CCCCC(=O)OC (configuration not stated)
- scaled lipid accumulation score [1]: 0.022

SMILES: CNS(=O)(=O)CCc1ccc2[nH]cc(C3CCN(C)CC3)c2c1 [Naratriptan]
- scaled lipid accumulation score [3]: ≤ 0
- scaled lipid accumulation score [2]: ≤ 0

SMILES: Br.CN1CCC[C@@H]1Cc1c[nH]c2ccc(CCS(=O)(=O)c3ccccc3)cc12 [Eletriptan hydrobromide]
- scaled lipid accumulation score [2]: 0.912 (active)

SMILES: CNS(=O)(=O)CCc1ccc2[nH]cc(C3CCN(C)CC3)c2c1 [Naratriptan hydrochloride]
- scaled lipid accumulation score [2]: 0.019

SMILES: CN1CCC[C@@H]1Cc1c[nH]c2ccc(CCS(=O)(=O)c3ccccc3)cc12 [Eletriptan hydrobromide]
- scaled lipid accumulation score [2]: 0.624

SMILES: CN1CCC[C@@H]1Cc1c[nH]c2ccc(CCS(=O)(=O)c3ccccc3)cc12 [Eletriptan HBr]
- scaled lipid accumulation score [3]: 0.194
- scaled lipid accumulation score [2]: 0.202

SMILES: COC(=O)N[C@H](C(=O)N1CCC[C@H]1c1ncc(-c2ccc(-c3ccc(-c4cnc([C@@H]5CCCN5C(=O)[C@@H](NC(=O)OC)C(C)C)[nH]4)cc3)cc2)[nH]1)C(C)C [listing 1 of 2 here]
- scaled lipid accumulation score [2]: 1.04 (active)

SMILES: COC(=O)N[C@H](C(=O)N1CCC[C@H]1c1ncc(-c2ccc(-c3ccc(-c4cnc([C@@H]5CCCN5C(=O)[C@@H](NC(=O)OC)C(C)C)[nH]4)cc3)cc2)[nH]1)C(C)C [listing 2 of 2 here]
- scaled lipid accumulation score [3]: 0.322

SMILES: CCCCC[C@H](O)/C=C/[C@@H]1C2C[C@H](CCCCC(=O)O)O[C@@H]2C[C@H]1O (stereo partly drawn) [6.beta.-Prostaglandin I1]
- scaled lipid accumulation score [1]: 0.004

SMILES: CC(N)(Cc1ccc(O)c(O)c1)C(=O)O (configuration not stated)
- scaled lipid accumulation score [2]: ≤ 0

SMILES: CC(C)CN1CCC(CNCc2ccc(C#CC(C)(C)O)s2)CC1
- scaled lipid accumulation score [2]: 0.671 (active)

SMILES: Cc1c(C)c2c(c(C)c1O)CCC(C)(CCCC(C)C(=O)O)O2 (configuration not stated)
- scaled lipid accumulation score [1]: ≤ 0

SMILES: C[C@H]1C[C@H]2[C@@H]3CCC4=CC(=O)C=C[C@]4(C)[C@H]3C(=O)C[C@]2(C)[C@@]1(O)C(=O)CO [Meprednisone]
- scaled lipid accumulation score [3]: 0.055
- scaled lipid accumulation score [2]: ≤ 0

SMILES: Cc1ccc(F)c(NC(=O)Nc2ccc(-c3cccc4[nH]nc(N)c34)cc2)c1 [listing 1 of 2 here]
- scaled lipid accumulation score [2]: 1.08 (active)

SMILES: Cc1cc(NC(=O)Nc2ccc(N(C)C)cc2)c2cc(F)cc(F)c2n1
- scaled lipid accumulation score [3]: 0.007
- scaled lipid accumulation score [2]: 0.001 and ≤ -0.006

SMILES: Cc1ccc(F)c(NC(=O)Nc2ccc(-c3cccc4[nH]nc(N)c34)cc2)c1 [Linifanib (ABT-869)]
- scaled lipid accumulation score [3]: ≤ 0
- scaled lipid accumulation score [2]: ≤ 0

SMILES: Cc1ccc(F)c(NC(=O)Nc2ccc(-c3cccc4[nH]nc(N)c34)cc2)c1 [listing 2 of 2 here]
- scaled lipid accumulation score [4]: 0.001
- scaled lipid accumulation score [5]: ≤ -0.009 and ≤ -0.005
- scaled lipid accumulation score [6]: 0.233 and 0.419
- scaled lipid accumulation score [2]: 0.446

SMILES: CCCCCCCCCCCCC(=O)NC1CCOC1=O [N-tridecanoyl-L-Homoserine lactone]
- scaled lipid accumulation score [1]: ≤ 0

SMILES: COc1cccc(C=NCCN=Cc2cccc(OC)c2[O-])c1[O-].[Cl-].[Mn+3]
- scaled lipid accumulation score [3]: ≤ 0
- scaled lipid accumulation score [2]: 0.234

SMILES: Cc1ccc(/C=N/NC(=O)c2ccccc2Oc2ccccc2)o1
- scaled lipid accumulation score [2]: ≤ -0.001

SMILES: CN(C)C(=O)n1nnnc1Cc1ccc(-c2ccccc2)cc1
- scaled lipid accumulation score [2]: 0.554

SMILES: O=C(Nc1c[nH]nc1-c1nc2ccc(CN3CCOCC3)cc2[nH]1)NC1CC1 [listing 1 of 2 here]
- scaled lipid accumulation score [4]: 0.613
- scaled lipid accumulation score [5]: 0.259
- scaled lipid accumulation score [6]: 0.562 and 0.591
- scaled lipid accumulation score [3]: 0.59
- scaled lipid accumulation score [2]: 0.791 and 0.755 and 0.681

SMILES: O=C(Nc1c[nH]nc1-c1nc2ccc(CN3CCOCC3)cc2[nH]1)NC1CC1 [listing 2 of 2 here]
- scaled lipid accumulation score [5]: 0.877 (active)

SMILES: O=C(NC1CCOCC1)c1ccc(-c2cc(-c3c[nH]nc3-c3ccccn3)ccn2)cc1
- scaled lipid accumulation score [3]: ≤ 0
- scaled lipid accumulation score [2]: ≤ 0

SMILES: CCCCC[C@H](O)/C=C/[C@H]1[C@@H]2CO[C@@H](C2)[C@@H]1C/C=C\CCCC(=O)O
- scaled lipid accumulation score [1]: ≤ 0

SMILES: O=P(O)(O)O[C@@H]1[C@H](O)[C@H](O)[C@@H](OP(=O)(O)O)[C@H](OP(=O)(O)O)[C@H]1O [D-myo-Inositol-1,4,5-triphosphate (sodium salt)]
- scaled lipid accumulation score [1]: 0.018

SMILES: CN(C)CCCOc1nn(Cc2ccccc2)c2ccccc12 [Benzydamine HCl]
- scaled lipid accumulation score [3]: 0.13

SMILES: CC(C)(OCc1nn(Cc2ccccc2)c2ccccc12)C(=O)O [Bindarit]
- scaled lipid accumulation score [3]: ≤ 0
- scaled lipid accumulation score [2]: ≤ 0

SMILES: CN(C)CCCOc1nn(Cc2ccccc2)c2ccccc12.Cl [Benzydamine HCl]
- scaled lipid accumulation score [2]: 1.08 (active)

SMILES: CN(C)CCCOc1nn(Cc2ccccc2)c2ccccc12 [Benzydamine hydrochloride]
- scaled lipid accumulation score: 0.652
- scaled lipid accumulation score (library stock concentration: 5.8 mM): 0.429

SMILES: COc1cc2c(cc1Cc1cccc(Cl)c1F)c(=O)c(C(=O)O)cn2[C@H](CO)C(C)C [Elvitegravir (GS-9137, JTK-303)]
- scaled lipid accumulation score [3]: ≤ 0
- scaled lipid accumulation score [2]: ≤ 0

SMILES: O=C(O)CCCCCCC1C(=O)N(Cc2ccccc2)C(=O)N1NCC(O)C1CCCCC1 (configuration not stated)
- scaled lipid accumulation score [1]: ≤ 0

SMILES: CCCn1cc(-c2ccnc(NC3CCN(Cc4cccnc4)CC3)n2)c(C)n1
- scaled lipid accumulation score [2]: 0.91 (active)

SMILES: COC(=O)C[C@](O)(CCCC(C)(C)O)C(=O)O[C@@H]1C(OC)=C[C@]23CCCN2CCc2cc4c(cc2[C@H]13)OCO4 [Homoharringtonine]
- scaled lipid accumulation score [2]: 1.27 (active)

SMILES: O=C1O/C(=C/Br)CCC1c1cccc2ccccc12 (configuration not stated) [Bromoenol lactone]
- scaled lipid accumulation score [1]: ≤ 0

SMILES: O=c1[nH]c(C2CCCN2)nc2c1oc1ccc(Cl)cc12 (configuration not stated)
- scaled lipid accumulation score [4]: ≤ 0
- scaled lipid accumulation score [5]: 0.055
- scaled lipid accumulation score [6]: ≤ 0
- scaled lipid accumulation score [2]: ≤ 0

SMILES: O=C(O)CCC/C=C\C[C@@H]1[C@@H](/C=C/[C@@H](O)C2CCCCC2)[C@H](O)C[C@@H]1O [15-cyclohexyl pentanor Prostaglandin F2.alpha.]
- scaled lipid accumulation score [1]: ≤ 0

SMILES: CCCCC/C=C\C/C=C\C/C=C\C/C=C\CCCCCC(=O)O [Adrenic Acid]
- scaled lipid accumulation score [1]: ≤ 0

SMILES: O=C(Nc1ccccc1-c1cn2c(CN3CCNCC3)csc2n1)c1cnc2ccccc2n1
- scaled lipid accumulation score [3]: 0.121
- scaled lipid accumulation score [2]: 0.384

SMILES: CCOC(=O)[C@H](CCc1ccccc1)N[C@@H](C)C(=O)N1[C@H](C(=O)O)C[C@H]2CCCC[C@@H]21 [Trandolapril]
- scaled lipid accumulation score [2]: 0.059 and 0.177

SMILES: CCCCCC(=O)/C=C/[C@@H]1[C@@H](CCCCCCC(=O)O)[C@@H](O)C[C@H]1O [15-keto Prostaglandin F1.alpha.]
- scaled lipid accumulation score [1]: ≤ 0

SMILES: Cc1cnc(CNC(=O)c2c(=O)c3ccc(N4CCCN(C)CC4)nc3n3c2sc2ccccc23)cn1
- scaled lipid accumulation score [4]: ≤ 0
- scaled lipid accumulation score [5]: ≤ 0
- scaled lipid accumulation score [6]: ≤ 0
- scaled lipid accumulation score [2]: ≤ 0

SMILES: CCOC(=O)[C@H](CCc1ccccc1)N[C@H]1CCc2ccccc2N(CC(=O)O)C1=O [Benazepril hydrochloride]
- scaled lipid accumulation score [2]: ≤ -0.027 and 0.038

SMILES: CCOC(=O)[C@H](CCc1ccccc1)N[C@H]1CCc2ccccc2N(CC(=O)O)C1=O [Benazepril HCl]
- scaled lipid accumulation score [3]: ≤ 0
- scaled lipid accumulation score [2]: ≤ 0

SMILES: CCOC(=O)[C@H](CCc1ccccc1)N[C@H]1CCc2ccccc2N(CC(=O)O)C1=O
- scaled lipid accumulation score [2]: ≤ 0

SMILES: CC(CN(C)C)CN1c2ccccc2CCc2ccccc21.O=C(O)/C=C\C(=O)O (configuration not stated) [Trimipramine maleate]
- scaled lipid accumulation score [2]: 0.877 (active)

SMILES: CC(CN(C)C)CN1c2ccccc2Sc2ccccc21 (configuration not stated) [Trimeprazine tartrate]
- scaled lipid accumulation score: 0.689
- scaled lipid accumulation score [2]: 0.834

SMILES: CC(CN(C)C)CN1c2ccccc2Sc2ccccc21.O=C(O)C(O)C(O)C(=O)O (configuration not stated) [Trimeprazine tartrate]
- scaled lipid accumulation score (library stock concentration: 4.5 mM): 0.915 (active)

SMILES: CC(CN(C)C)CN1c2ccccc2CCc2ccccc21 (configuration not stated) [Trimipramine maleate]
- scaled lipid accumulation score (library stock concentration: 4.9 mM): 0.715
- scaled lipid accumulation score [2]: 0.647

SMILES: CC(CN(C)C)CN1c2ccccc2CCc2ccccc21 (configuration not stated) [Trimipramine maleate salt]
- scaled lipid accumulation score: 0.27

SMILES: COc1ccc2c(c1)N(C[C@H](C)CN(C)C)c1ccccc1S2 [Methotrimeprazine maleat salt]
- scaled lipid accumulation score: 0.642

SMILES: COc1ccc(-c2oc3c(CC=C(C)C)c(O[C@@H]4O[C@H](CO)[C@@H](O)[C@H](O)[C@H]4O)cc(O)c3c(=O)c2O[C@@H]2O[C@@H](C)[C@H](O)[C@@H](O)[C@H]2O)cc1
- scaled lipid accumulation score [2]: ≤ 0

SMILES: COc1ccc(-c2oc3c(CC=C(C)C)c(O[C@@H]4O[C@H](CO)[C@@H](O)[C@H](O)[C@H]4O)cc(O)c3c(=O)c2O[C@@H]2O[C@@H](C)[C@H](O)[C@@H](O)[C@H]2O)cc1 [Icariin]
- scaled lipid accumulation score [3]: 0.048
- scaled lipid accumulation score [2]: ≤ 0

SMILES: CCCCC[C@H](O)/C=C/[C@H]1[C@H](O)CC(=O)[C@@H]1C/C=C\CCCC(=O)OCC(O)CO (some centres not stated) [Prostaglandin E2-1-glyceryl ester]
- scaled lipid accumulation score [1]: ≤ 0

SMILES: CCCCC[C@H](O)/C=C/[C@@H]1[C@@H](C/C=C\CCCC(=O)NCC)[C@@H](O)C[C@H]1O [Prostaglandin F2.alpha. ethyl amide]
- scaled lipid accumulation score [1]: ≤ 0

SMILES: CCCCCCCCCCCCCCOc1ccc(C(=O)O)o1
- scaled lipid accumulation score [1]: 0.036

SMILES: COc1ccc(-c2cnc3c(-c4ccsc4)cnn3c2)cc1 [VEGF Receptor 2 Kinase Inhibitor IV]
- scaled lipid accumulation score [3]: ≤ 0
